Source: PubChem
The full list was thinned out, with hits kept by preference.
IMPase cell inh: qHTS Assay for Identifying the Cell-Membrane Permeable IMPase Inhibitors | AID 901, 2007 | 120,000 tested, under 10 active | CHO-M1 cells, IP1 accumulation, HTRF TR-FRET ratio | inhibition (IP1 accumulation), % at 46.1 µM; active means well fitted curve in the direction sought with a large enough effect in the signal ratio, not every such curve was filed as active; inconclusive means small, poorly fitted or top-dose-only effect, or a change in a side signal; inactive means no such curve, though single readings can be large or run the other way; the % refers to the signal ratio;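 further: cells stimulated with carbachol in lithium chloride buffer; plate controls were DMSO basal wells for no effect and reference inhibitor wells for full effect; higher means more IMPase inhibition seen as more IP1 and lower FRET ratio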
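Elevated IP1 in lysates lowers TR-FRET signal (665/620 ratio and 620 channel reported). Cells were CHO-M1, given carbachol (50 uM as added) plus 50mM LiCl, pH 7.4, 30 min, 37C; compounds titrated up to 46 uM; AC50 by Hill equation.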
Imprint erasure: qHTS Assay for Compounds that Induce Erasure of Genomic Imprints; mouse ES Peg3-LacZ reporter, beta-gal luminescence, 40 h; Potency, µM (series often up to 60.7 µM), without a hit: top-dose activity change, positive = activation, usual class: activators; 0.02% of 110,000 active; further: potency means the concentration at half of the fitted maximal effect
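Each well holds 300 Peg3LacZ-Neo (maternal) female ES cells incubated 40 h at 37C, 5% CO2. LacZ is measured by BetaGlo luminescence, with AC50 and maximum efficacy derived from dose-response curves.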
p53ts 32C tox: qHTS Screen for Compounds that Selectively Target Cancer Cells with p53 Mutations: Cytotoxicity of p53ts Cells at the Permissive Temperature; AID 924, 2007; 0.93% of 130,000 active; H1299-p53A138V at 32C, ATP luminescence viability, 24 h; Potency, µM (titrated, usually from 46.1 µM), inactives show top-dose activity change, negative = cytotoxicity, most hits filed as cytotoxic;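 further: potency means the concentration at half of the fitted maximal effect; 0% = DMSO and -100% = full killing by reference compound; nearly all actives have a fitted effect of over 55% in size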
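H1299-p53 A138V cells (temperature-sensitive p53) exposed 24 h to up to 46 uM compound at 32C, where p53 is wild-type in conformation. Viability read as ATP luminescence and normalised to DMSO and 100 uM tamoxifen. AC50 fitted with the Hill equation.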
Luciferase inh: qHTS Assay for Inhibitors of Firefly Luciferase | Luciferin 4-monooxygenase (Photinus pyralis), P08659 | purified firefly luciferase, luminescence, 8 min | Potency, µM (highest dose often 57.1 µM), inactives show top-dose activity change, negative = inhibition, hits mostly inhibitors | 2.2% of 72,000 active | AID 411, 2009; further: potency means the concentration at half of the fitted maximal effect; on the % scale 0 is the no-effect control and ±100 the full control effect; nearly all actives have a fitted effect of over 40% in size
Target sequence (P08659 whole entry, looked up): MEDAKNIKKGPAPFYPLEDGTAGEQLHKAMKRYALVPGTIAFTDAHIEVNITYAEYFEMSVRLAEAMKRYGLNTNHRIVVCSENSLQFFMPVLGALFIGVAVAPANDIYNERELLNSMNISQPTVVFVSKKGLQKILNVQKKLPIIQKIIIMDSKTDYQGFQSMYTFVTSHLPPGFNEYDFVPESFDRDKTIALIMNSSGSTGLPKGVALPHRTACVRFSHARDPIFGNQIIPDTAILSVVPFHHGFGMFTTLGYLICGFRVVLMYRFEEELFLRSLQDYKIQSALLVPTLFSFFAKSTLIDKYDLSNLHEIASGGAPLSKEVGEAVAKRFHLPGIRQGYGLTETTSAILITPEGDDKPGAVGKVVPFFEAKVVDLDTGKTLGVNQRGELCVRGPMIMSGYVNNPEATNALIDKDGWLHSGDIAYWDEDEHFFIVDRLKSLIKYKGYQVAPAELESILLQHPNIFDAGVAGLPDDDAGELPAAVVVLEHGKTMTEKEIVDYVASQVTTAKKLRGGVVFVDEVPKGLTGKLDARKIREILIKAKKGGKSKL
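Luminescence read-out after 8 min at room temperature; enzyme reaction used luciferin plus 10 uM ATP (linear range) in imidazole buffer pH 7.2 with KCl, MgCl2, Tween 20 and BSA. Each sample was run as a titration.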
IkB signaling: IkB Signaling | AID 445, 2006 | Potency, µM (doses to about 57.1 µM), without a hit: at the highest dose IkBa stabilization activation | ABC-DLBCL IkBa-CBG/CBR dual luciferase ratio, 4 h; response scale: scaled: untreated 0%, proteasome inhibitor 100% | 0.04% of 110,000 active; active means well fitted curve in the direction sought with a large enough effect in the signal ratio, not every such curve was filed as active; inconclusive means small, poorly fitted or top-dose-only effect, or a change in a side signal; the % refers to the signal ratio;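 further: potency means the concentration at half of the fitted maximal effect; the direction sought is a rising ratio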
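In this assay, an IκBα–CBG68 fusion accumulates when IKK-driven degradation is blocked; native CBR normalizes for cell number. OCI-Ly3 cells were treated 4 h with compound and doxycycline, then green and red light read after Chroma-Glo addition.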
p53ts 39C tox: qHTS Screen for Compounds that Selectively Target Cancer Cells with p53 Mutations: Cytotoxicity of p53ts Cells at the Nonpermissive Temperature. H1299-p53A138V viability at 39C, ATP luminescence, 24 h. Potency, µM (doses to about 46.1 µM), for the others: top-dose activity change, negative = cell killing, usual class: cytotoxic. 1.5% of 130,000 active; further: potency means the concentration at half of the fitted maximal effect; on the % scale 0 is the no-effect control and ±100 the full control effect; nearly all actives have a fitted effect of over 55% in size
The depositor's hits bear a star; ? = inconclusive; / = not tested or not shown; [ ] = another dose, or the depositor's remark. Unless noted, the call rests on the fitted dose curve; in most records, active means well fitted curve in the direction sought with a large enough effect; inconclusive means small, poorly fitted or top-dose-only effect, or another doubt; inactive means no such curve, though single readings can be large; an effect the other way counts as inactive or inconclusive.

SMILES | IMPase cell inh | Imprint erasure | p53ts 32C tox | Luciferase inh | IkB signaling | p53ts 39C tox
O=C(Nc1ccc2nc(SCC(=O)N3CCc4ccccc43)sc2c1)c1ccc(F)cc1 | / | -21.2%[10.9 µM] | -18.2% | / | -2.7% | 12.6µM*
O=C1c2ccccc2C(=O)C1c1ccncc1 | 3.2 | -93.5% | 3.16µM* | 7.94µM* | 6.1% | 3.16µM*
CC(C)c1ccc(NC(=O)c2ccc3c(c2)CCCN3S(C)(=O)=O)cc1 | / | -15.5%[10.9 µM] | 12.6µM* | / | 0.7% | -27.5%
CCc1cc2cc(C(=O)Nc3ccc(F)cc3)sc2s1 | -10.3 | / | 9.3% | / | / | 10.9%
CCCn1nc(NC(=O)c2cccs2)c2cc3cc(OC)ccc3nc21 | -2.8 | -11.6% | ? | 10µM* | ? | ?
CC(C)(C)OC(=O)N1CCC(c2c(C(=O)NCCN3CCC(Cc4ccccc4)CC3)cnn2-c2cccc(Cl)c2)CC1 | / | -23.5%[10.9 µM] | ? | / | ? | 20µM*
Cc1ccc2nc(/C(C#N)=C\c3ccc([N+](=O)[O-])o3)[nH]c2c1 | 3.1 | / | / | / | / | /
c1ccc(-c2nnc3sc(-c4ccncc4)nn23)cc1 | 3.4 | -11.3% | 7.5% | 1.4% | -2.6% | 4.1%
COc1ccc(C(=O)Nc2cc(C)on2)cc1 | -1.1 | -69.2% | 7.94µM* | 10µM* | 3.2% | 6.31µM*
CCOc1ccc(N2CC(=O)N(c3ccc(OCC)cc3)CC2=O)cc1 | -3.7 | / | / | / | / | /
Cc1cc(O)c(C(c2ccccc2)N2CCN(c3ccc(F)cc3)CC2)c(=O)n1Cc1ccco1 (stereo unspecified) | / | -12.3%[10.9 µM] | 8.0% | / | ? | 5.4%
OC[C@H]1O[C@@H](n2cnc3cncnc32)[C@H](O)[C@@H]1O | / | -12.0% | ? | / | / | 10µM*
COc1ccccc1C(=O)NCC1(N2CCN(C)CC2)CCCCC1 | / | -6.7%[10.9 µM] | -9.9% | / | 0.9% | ?
Cc1ccc(Cc2cn3cc(-c4ccc(F)cc4)nc3s2)cc1 | -1.2 | -13.9%[10.9 µM] | ? | / | 2.0% | 7.94µM*
Nc1nc(Cl)nc2c1ncn2[C@@H]1O[C@H](CO)[C@H](O)[C@H]1O | / | -11.4% | / | / | / | /
COc1ccc(C(=O)Nc2ccc(OC)c(OC)c2)cc1 | -1.4 | -54.1% | ? | 25.1µM* | -0.2% | ?
Cc1cc(NCc2ccccn2)nc2ccccc12 | 9.4 | / | / | / | / | /
O=C(Nc1ccc(N2CCOCC2)c(Cl)c1)c1ncn[nH]1 | -3.8 | -38.6% | ? | 20µM* | -0.9% | ?
CCCC(=O)N1CCN(c2ccc(NC(=O)c3cc4ccccc4o3)cc2Cl)CC1 | 19.5 | -25.6% | ? | -10.1% | ? | 15.8µM*
CCOC(=O)C1=C(CN(C)Cc2ccccc2)NC(=O)NC1c1ccc(OC(C)C)cc1 (stereo unspecified) | / | -8.2%[10.9 µM] | 1.0% | / | ? | -0.1%
COC(=O)c1ccc(C(NC(=O)OCc2ccccc2)/C(F)=C/[C@@H](C)C(=O)NCc2ccc(OC)c(OC)c2)cc1 (stereo partly specified) | / | -15.1% | ? | / | / | 12.6µM*
COc1ccc(-c2noc(Cn3c(=O)c4ccccc4n(CC(=O)Nc4cccc(C(F)(F)F)c4)c3=O)n2)cc1 | / | 14.9%[10.9 µM] | -3.0% | / | ? | 30.9%
CCc1cc2cc(C(=O)Nc3ccccc3F)sc2s1 | 6.4 | -50.5% | -9.3% | 5.01µM* | ? | -11.9%
Cc1ccc(C(CC(=O)c2ccco2)SCCO)cc1 (stereo unspecified) | -5.6 | -28.7% | -8.9% | 25.1µM* | ? | -8.7%
O=C(O)C1CCCN1S(=O)(=O)c1cccc2cccnc12 (stereo unspecified) | / | -3.6% | 0.3% | 2.9% | 4.2% | 3.1%
SMILES | IMPase cell inh | Imprint erasure | p53ts 32C tox | Luciferase inh | IkB signaling | p53ts 39C tox
O=C(c1ccc(Cl)cc1)N1CCCCC(Sc2nnc(-c3ccc4c(c3)OCO4)o2)C1=O (stereo unspecified) | 2.7 | -78.0% | 7.94µM* | 12.6µM* | 0.6% | ?
O=C(O)[C@H]([C@H]1NCCS1)N1Cc2ccccc2C1 | / | / | -0.2%[9.22 µM] | 2.8%[11.4 µM] | 1.9%[11.4 µM] | 6.4%[9.22 µM]
COc1cc(C)cc2oc(=O)c(CC(=O)NCCc3ccc(Cl)cc3)c(C)c12 | / | 8.8%[10.9 µM] | -21.8% | / | ? | 12.6µM*
Cc1ccc(-n2ncc(C(=O)NCCN3CCC(Cc4ccccc4)CC3)c2C2CCN(C(=O)OC(C)(C)C)CC2)cc1 | / | -24.0%[10.9 µM] | ? | / | ? | 7.94µM*
Cc1ccc(-c2noc(-c3ccccc3Br)n2)cc1 | -2.8 | -49.6% | 12.6µM* | 3.16µM* | 6.7% | 10µM*
COC(=O)c1ccccc1NC(=O)CSc1cc(-c2ccccc2)nc(C)n1 | / | 7.3%[10.9 µM] | -4.4% | / | 0.5% | -14.8%
